# Results published in article PMC5700166.
# Molecular target: T1, GST-Aq-NF-kB (Amphimedon queenslandica, UniProt A9Y5G7 2-389)
# T1 sequence: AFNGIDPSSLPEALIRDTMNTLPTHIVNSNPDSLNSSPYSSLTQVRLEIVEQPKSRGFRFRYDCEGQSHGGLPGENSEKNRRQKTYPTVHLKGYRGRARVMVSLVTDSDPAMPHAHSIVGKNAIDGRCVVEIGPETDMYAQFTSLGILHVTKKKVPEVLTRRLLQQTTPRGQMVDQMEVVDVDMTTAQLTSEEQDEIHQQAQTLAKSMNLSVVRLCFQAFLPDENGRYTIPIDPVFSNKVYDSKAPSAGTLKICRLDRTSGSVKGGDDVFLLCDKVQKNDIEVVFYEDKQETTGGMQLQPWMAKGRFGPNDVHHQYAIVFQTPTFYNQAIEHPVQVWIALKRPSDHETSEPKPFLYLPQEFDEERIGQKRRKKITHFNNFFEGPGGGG
# Experiment: protein-binding microarray (PBM); PBM: ~300 nM protein, 6 mM HEPES pH 7.8, 80 mM KCl, 0.5 mM EDTA, 0.5 mM EGTA, 6% glycerol, 35 ng/ul poly-dIdC, 1% milk, 1 h, room temperature; Ap Aiptasia and Nv Nematostella (sea anemones) / Co Capsaspora / Aq Amphimedon (sponge) / Dm Drosophila / Hu human; RHD is the Rel homology domain; high values mean tight binding
# Settings: dsDNA, one strand shown
row,Sequence,binding signal [z-score]
1,CCGATTAACATCACTAAAATTCCTGATGTTAATCGGGTCTTGATTCGCTTGACGCTGCTG,1.03
2,CCGATTAACATCAAGGATTGCCCTGATGTTAATCGGGTCTTGATTCGCTTGACGCTGCTG,1.51
3,CCGATTAACATCAAGGCATTTCCTGATGTTAATCGGGTCTTGATTCGCTTGACGCTGCTG,1.06
4,CCGATTAACATCAAGGAACTTCCTGATGTTAATCGGGTCTTGATTCGCTTGACGCTGCTG,1.83
5,CCGATTAACATCAAGGAATCTCCTGATGTTAATCGGGTCTTGATTCGCTTGACGCTGCTG,1.78
6,CCGATTAACATCAGAAACTTTCCTGATGTTAATCGGGTCTTGATTCGCTTGACGCTGCTG,2.07
7,CCGATTAACATCAGGAAATTCTATGATGTTAATCGGGTCTTGATTCGCTTGACGCTGCTG,1.08
8,CCGATTAACATCAAGGAGTTTCCTGATGTTAATCGGGTCTTGATTCGCTTGACGCTGCTG,2.55
9,CCGATTAACATCACGGACTGTCCTGATGTTAATCGGGTCTTGATTCGCTTGACGCTGCTG,2.22
10,CCGATTAACATCACGGAATGTCCTGATGTTAATCGGGTCTTGATTCGCTTGACGCTGCTG,1.82
11,CCGATTAACATCAGGACATTCCATGATGTTAATCGGGTCTTGATTCGCTTGACGCTGCTG,1.23
12,CCGATTAACATCACGGAAAATTCTGATGTTAATCGGGTCTTGATTCGCTTGACGCTGCTG,1.15
13,CCGATTAACATCAGGAAATTTCATGATGTTAATCGGGTCTTGATTCGCTTGACGCTGCTG,1.4
14,CCGATTAACATCACGGAGATTCCTGATGTTAATCGGGTCTTGATTCGCTTGACGCTGCTG,2.72
15,CCGATTAACATCAAGGAGATTCCTGATGTTAATCGGGTCTTGATTCGCTTGACGCTGCTG,1.73
16,CCGATTAACATCAAGGAATGTCCTGATGTTAATCGGGTCTTGATTCGCTTGACGCTGCTG,1.74
17,CCGATTAACATCACGGAATATCCTGATGTTAATCGGGTCTTGATTCGCTTGACGCTGCTG,1.48
18,CCGATTAACATCAGGAAAGTTCCTGATGTTAATCGGGTCTTGATTCGCTTGACGCTGCTG,1.9
19,CCGATTAACATCAGGAACTGCCCTGATGTTAATCGGGTCTTGATTCGCTTGACGCTGCTG,2.36
20,CCGATTAACATCACGGATATTCCTGATGTTAATCGGGTCTTGATTCGCTTGACGCTGCTG,1.34

row,Sequence,binding signal [z-score]
1,CCGATTAACATCAGGATATGCCCTGATGTTAATCGGGTCTTGATTCGCTTGACGCTGCTG,1.7
2,CCGATTAACATCACGGCAATTCCTGATGTTAATCGGGTCTTGATTCGCTTGACGCTGCTG,1.38
3,CCGATTAACATCAAGGACATTCCTGATGTTAATCGGGTCTTGATTCGCTTGACGCTGCTG,1.43
4,CCGATTAACATCAGGGCAGTCCATGATGTTAATCGGGTCTTGATTCGCTTGACGCTGCTG,1.1
5,CCGATTAACATCAGGACAGTCCATGATGTTAATCGGGTCTTGATTCGCTTGACGCTGCTG,1.46
6,CCGATTAACATCACGGAAATGCCTGATGTTAATCGGGTCTTGATTCGCTTGACGCTGCTG,1.48
7,CCGATTAACATCACGGACTGCCCTGATGTTAATCGGGTCTTGATTCGCTTGACGCTGCTG,1.7
8,CCGATTAACATCAAGAATTTCCGTGATGTTAATCGGGTCTTGATTCGCTTGACGCTGCTG,1.89
9,CCGATTAACATCAAAAATATTCCTGATGTTAATCGGGTCTTGATTCGCTTGACGCTGCTG,1
10,CCGATTAACATCAAAAATCCGGTTGATGTTAATCGGGTCTTGATTCGCTTGACGCTGCTG,1.32
11,CCGATTAACATCAAATTTCCGGATGATGTTAATCGGGTCTTGATTCGCTTGACGCTGCTG,1.25
12,CCGATTAACATCAGGCATTTCCATGATGTTAATCGGGTCTTGATTCGCTTGACGCTGCTG,1.13
13,CCGATTAACATCACGGAAGTTCCTGATGTTAATCGGGTCTTGATTCGCTTGACGCTGCTG,2.56
14,CCGATTAACATCAACGGAATTTCTGATGTTAATCGGGTCTTGATTCGCTTGACGCTGCTG,1
15,CCGATTAACATCAAAGAATTTCCTGATGTTAATCGGGTCTTGATTCGCTTGACGCTGCTG,1.45
16,CCGATTAACATCAGGAAGTGCCCTGATGTTAATCGGGTCTTGATTCGCTTGACGCTGCTG,2.55
17,CCGATTAACATCACGGCATTTCCTGATGTTAATCGGGTCTTGATTCGCTTGACGCTGCTG,1.96
18,CCGATTAACATCAAAATTTTCCATGATGTTAATCGGGTCTTGATTCGCTTGACGCTGCTG,1.14
19,CCGATTAACATCAGAATTTCCGCTGATGTTAATCGGGTCTTGATTCGCTTGACGCTGCTG,1.06
